Reference: PubChem BioAssay (EPA / NIEHS)
Records with an inconclusive call do not appear. Some structures have more than one record in an assay (separate samples or runs), and their calls can disagree. Activity calls are given as the source filed them. Rule for the calls, unless noted: active = hit-call score of the fitted dose curve at least 0.9, where 1 is the maximum; inactive = score below 0.9.

Key:
[1] = read-out: Pyruvate Dehydrogenase Kinase 4 (PDK4), PDK4 (gene 5166); experiment: LTEA_HepaRG_PDK4: Life Technologies and Expression Analysis (LTEA) Assay for Pyruvate Dehydrogenase Kinase 4 (PDK4) using HepaRG (AID 2283525); conditions: mRNA level, 48 h; actives raise or lower the signal
Outline: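 In this multiplexed human HepaRG expression assay, cells are treated 48 h with test chemicals across an eight-point range starting at 100 uM. PDK4 mRNA changes, normalized to ACTB/GAPDH/POLR2A, are fitted in both directions relative to vehicle.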

[2] = read-out: NAD(P)H dehydrogenase [quinone] 1 (NQO1), NQO1 (gene 1728); experiment: LTEA_HepaRG_NQO1: Life Technologies and Expression Analysis (LTEA) Assay for NAD(P)H dehydrogenase [quinone] 1 (NQO1) using HepaRG (AID 2283526); conditions: mRNA level, 48 h; actives raise or lower the signal
Outline: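 Differentiated human HepaRG cells in serum-free induction medium, dosed in duplicate for 48 h at 8 half-log concentrations up to 100 uM in 0.5% DMSO. NQO1 mRNA by qRT-PCR normalized to ACTB, GAPDH, POLR2A; bidirectional fit versus DMSO baseline.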

[3] = read-out: Nuclear factor erythroid 2-related factor 2 (Homo sapiens) (UniProt Q16236); experiment: LTEA_HepaRG_NFE2L2: Life Technologies and Expression Analysis (LTEA) Assay for Nuclear factor erythroid 2-related factor 2 (NFE2L2) Transcription Factor using HepaRG (AID 2283527); conditions: mRNA level, 48 h; actives raise or lower the signal;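 note: TaqMan qRT-PCR transcript level normalised to ACTB GAPDH and POLR2A housekeeping genes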
Outline: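 Transcript level of NFE2L2 is the read-out, measured by microfluidic TaqMan qRT-PCR and normalized to three housekeeping genes. Human HepaRG cultures received test chemical for 48 h at up to 100 uM in half-log steps. Gain or loss of signal is fitted relative to 0.5% DMSO.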

[4] = read-out: Signal transducer and activator of transcription 3 (Homo sapiens) (UniProt P40763); experiment: LTEA_HepaRG_STAT3: Life Technologies and Expression Analysis (LTEA) Assay for Signal transducer and activator of transcription (STAT3) using HepaRG (AID 2283529); conditions: mRNA level, 48 h; actives raise or lower the signal
Outline: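 Read-out is STAT3 mRNA level by qRT-PCR, normalized to three housekeeping genes, in human HepaRG liver cells treated for 48 h. Concentrations ran from 100 uM downward in half-log steps; curves were fitted for gain or loss relative to 0.5% DMSO.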

[5] = read-out: solute carrier (SLCO1B1), SLCO1B1 (gene 10599); experiment: LTEA_HepaRG_SLCO1B1: Life Technologies and Expression Analysis (LTEA) Assay for solute carrier (SLCO1B1) using HepaRG (AID 2283530); conditions: mRNA level, 48 h; actives raise or lower the signal
Outline: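 Differentiated human HepaRG cells, plated 48 h, switched to serum-free induction medium and exposed in duplicate for 48 h to 8 half-log concentrations (top 100 uM) in 0.5% DMSO. SLCO1B1 mRNA by TaqMan qRT-PCR, normalized to ACTB/GAPDH/POLR2A.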

[6] = read-out: sulfotransferase 2A1 (SULT2A1), SULT2A1 (gene 6822); experiment: LTEA_HepaRG_SULT2A1: Life Technologies and Expression Analysis (LTEA) Assay for sulfotransferase 2A1 (SULT2A1) using HepaRG (AID 2283531); conditions: mRNA level, 48 h; actives raise or lower the signal
Outline: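 Differentiated human HepaRG cells in serum-free induction medium were exposed for 48 h to eight half-log concentrations (top 100 uM, 0.5% DMSO). SULT2A1 mRNA was measured by qRT-PCR, normalized to ACTB, GAPDH and POLR2A, and fitted bidirectionally against DMSO.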

[7] = read-out: Transforming Growth Factor (TGFA), TGFA (gene 7039); experiment: LTEA_HepaRG_TGFA: Life Technologies and Expression Analysis (LTEA) Assay for Transforming Growth Factor (TGFA) using HepaRG (AID 2283532); conditions: mRNA level, 48 h; actives raise or lower the signal
Outline: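 HepaRG (human liver line), 48 h exposure, 8 conc. half-log down from 100 uM, 0.5% DMSO vehicle, duplicates; serum-free induction medium. TGFA mRNA by TaqMan qRT-PCR, ACTB/GAPDH/POLR2A normalization; gain/loss fit vs DMSO.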

[8] = read-out: Transforming Growth Factor (TGFB1), TGFB1 (gene 7040); experiment: LTEA_HepaRG_TGFB1: Life Technologies and Expression Analysis (LTEA) Assay for Transforming Growth Factor (TGFB1) Transporter using HepaRG (AID 2283533); conditions: mRNA level, 48 h; actives raise or lower the signal
Outline: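 Differentiated human HepaRG cells in serum-free induction medium were exposed in duplicate for 48 h to eight concentrations (top 100 uM, half-log steps, 0.5% DMSO). TGFB1 mRNA was quantified by qRT-PCR, normalized to ACTB, GAPDH, POLR2A, and fitted bidirectionally against DMSO.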

TIMP1, TIMP1 (gene 7076) = experiment: LTEA_HepaRG_TIMP1: Life Technologies and Expression Analysis (LTEA) Assay for TIMP1 using HepaRG (AID 2283534); conditions: mRNA level, 48 h; actives raise or lower the signal
Outline: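 Differentiated human HepaRG cells in serum-free induction medium were exposed 48 h to chemicals (8 half-log concentrations, top 100 uM, 0.5% DMSO). TIMP1 mRNA was quantified by TaqMan qRT-PCR, normalized to ACTB/GAPDH/POLR2A; bidirectional fit versus DMSO.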

[9] = read-out: Tumor necrosis factor receptor 1 (TNFRSF1A), TNFRSF1A (gene 7132); experiment: LTEA_HepaRG_TNFRSF1A: Life Technologies and Expression Analysis (LTEA) Assay for Tumor necrosis factor receptor 1 (TNFRSF1A) using HepaRG (AID 2283535); conditions: mRNA level, 48 h; actives raise or lower the signal
Outline: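 Differentiated human HepaRG cells were exposed in duplicate for 48 h in serum-free induction medium to eight concentrations (top 100 uM, half-log steps, 0.5% DMSO). TNFRSF1A mRNA was quantified by qRT-PCR, normalized to ACTB, GAPDH and POLR2A, then fitted bidirectionally against DMSO.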

[10] = read-out: Thyroid Hormone Responsive (THRSP), THRSP (gene 7069); experiment: LTEA_HepaRG_THRSP: Life Technologies and Expression Analysis (LTEA) Assay for Thyroid Hormone Responsive (THRSP) using HepaRG (AID 2283536); conditions: mRNA level, 48 h; actives raise or lower the signal
Outline: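 mRNA induction or loss relative to 0.5% DMSO vehicle was fitted bidirectionally across an eight-point curve whose highest exposure was 100 uM. Human HepaRG liver cells received chemicals in duplicate over 48 h before RNA extraction.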

[11] = read-out: Cellular tumor antigen p53 (Homo sapiens) (UniProt P04637); experiment: LTEA_HepaRG_TP53: Life Technologies and Expression Analysis (LTEA) Assay for Tumor Protein P53 (TP53) using HepaRG (AID 2283537); conditions: mRNA level, 48 h; actives raise or lower the signal
Outline: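 Differentiated HepaRG cells in serum-free induction medium exposed 48 h in duplicate to 8 half-log concentrations, top 100 uM, 0.5% DMSO. TP53 mRNA by TaqMan qRT-PCR (Fluidigm), normalized to ACTB, GAPDH, POLR2A; fitted bidirectionally versus DMSO.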

[12] = read-out: UDP glucuronosyltransferase (UGT1A1), UGT1A1 (gene 54658); experiment: LTEA_HepaRG_UGT1A1: Life Technologies and Expression Analysis (LTEA) Assay for UDP glucuronosyltransferase (UGT1A1) using HepaRG (AID 2283538); conditions: mRNA level, 48 h; actives raise or lower the signal
Outline: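 HepaRG cells, 0.5% DMSO vehicle, 48 h exposure in serum-free induction medium to 8-point half-log series topping at 100 uM, in duplicate. UGT1A1 mRNA by Fluidigm qRT-PCR, normalized to ACTB/GAPDH/POLR2A; bidirectional fit versus DMSO.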

[13] = read-out: UDP glucuronosyltransferase (UGT1A6), UGT1A6 (gene 54578); experiment: LTEA_HepaRG_UGT1A6: Life Technologies and Expression Analysis (LTEA) Assay for UDP glucuronosyltransferase (UGT1A6) using HepaRG (AID 2283539); conditions: mRNA level, 48 h; actives raise or lower the signal
Outline: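 Human HepaRG cells were dosed for 48 h in serum-free induction medium with 0.5% DMSO vehicle, eight-point half-log series from 100 uM, in duplicate. UGT1A6 mRNA was measured by qRT-PCR, normalized to ACTB, GAPDH, POLR2A, and fitted bidirectionally against DMSO.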

[14] = read-out: X-box binding protein 1 (XBP1), XBP1 (gene 7494); experiment: LTEA_HepaRG_XBP1: Life Technologies and Expression Analysis (LTEA) Assay for X-box binding protein 1 (XBP1) using HepaRG (AID 2283540); conditions: mRNA level, 48 h; actives raise or lower the signal
Outline: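 Differentiated human HepaRG cells in serum-free induction medium were exposed in duplicate for 48 h to eight half-log concentrations up to 100 uM in 0.5% DMSO. XBP1 mRNA was quantified by qRT-PCR, normalised to ACTB, GAPDH and POLR2A, with bidirectional fitting against DMSO.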

[15] = LTEA_HepaRG_LDH_cytotoxicity: Cytotoxicity Assessment in the Life Technologies and Expression Analysis (LTEA) Assay (AID 2283563; active = hit-call score of the fitted dose curve at least 0.9, where 1 is the maximum;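 for AC50: LDH activity released into spent culture medium as a marker of cell death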)
Outline: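 Differentiated human HepaRG cells, plated 48 h beforehand, were switched to serum-free induction medium and exposed for 48 h to eight half-log concentrations (top 100 uM) in 0.5% DMSO. LDH was measured in spent medium; activity was fitted relative to DMSO vehicle.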

[16] = ATG_XTT_Cytotoxicity: Cytotoxicity Assessment in the Attagene TRANS-FACTORIAL HepG2 Assay (AID 2283584; active = hit-call score of the fitted dose curve at least 0.9, where 1 is the maximum)
Outline: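 HepG2 human liver cells, transiently transfected with multiple GAL4-UAS reporter units, were dosed and read at 24 h by XTT as cell number. Loss of signal was fitted relative to DMSO negative control baseline.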

[17] = TOX21_p53_BLA_p2_viability: Viability Assessment in the Tox21 HCT-116 p53 Agonism Beta-lactamase Assay, Phase 2 (AID 2283591; active = hit-call score of the fitted dose curve at least 0.9, where 1 is the maximum;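 note: compound exposure lasted 16 h at 37 °C; actives lower the ATP signal meaning cytotoxicity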)
Outline: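 Cytotoxicity readout: CellTiter-Glo ATP luminescence, 30 min at room temperature, after the beta-lactamase read. Cells were HCT116 exposed 16 h at 37C to compounds pin-transferred at 217-fold dilution from DMSO stocks.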

[18] = biological target: Cellular tumor antigen p53 (Homo sapiens) (UniProt P04637); experiment: TOX21_p53_BLA_p2_ratio: Tox21 HCT-116 p53 Agonism Beta-lactamase Assay, Ratio, Phase 2 (AID 2283592; active = hit-call score of the fitted dose curve at least 0.9, where 1 is the maximum)
Chain of Cellular tumor antigen p53 (Homo sapiens) (P04637 whole entry, looked up): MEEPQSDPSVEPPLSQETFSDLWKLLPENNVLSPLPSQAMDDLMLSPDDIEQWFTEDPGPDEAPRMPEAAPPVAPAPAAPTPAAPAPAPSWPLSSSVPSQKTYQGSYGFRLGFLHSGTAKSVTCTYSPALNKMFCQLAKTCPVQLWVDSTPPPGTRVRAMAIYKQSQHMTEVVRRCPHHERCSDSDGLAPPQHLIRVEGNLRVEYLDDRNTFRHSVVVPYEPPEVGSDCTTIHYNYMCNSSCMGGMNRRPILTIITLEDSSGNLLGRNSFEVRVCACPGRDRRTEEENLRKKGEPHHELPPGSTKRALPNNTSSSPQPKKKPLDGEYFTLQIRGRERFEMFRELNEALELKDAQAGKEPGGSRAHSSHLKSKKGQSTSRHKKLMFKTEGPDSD
Outline: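 HCT116 cells carrying a p53-responsive beta-lactamase reporter were plated, incubated 5 h at 37C, then dosed with compounds in DMSO (217-fold dilution) for 16 h. CCF4-AM substrate was added for 2 h at room temperature; the 460/530 nm emission ratio gave gain-of-signal activity relative to DMSO.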

[19] = read-out: succinate dehydrogenase complex iron sulfur subunit B (SDHB), SDHB (gene 6390); experiment: LTEA_HepaRG_SDHB: Life Technologies and Expression Analysis (LTEA) Assay for succinate dehydrogenase complex iron sulfur subunit B (SDHB) using HepaRG (AID 2283528); conditions: mRNA level, 48 h; actives raise or lower the signal
Outline: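 HepaRG cells (~100,000/well, plated 48 h) exposed in duplicate for 48 h in serum-free induction medium to 8-point half-log series from 100 uM in 0.5% DMSO; mRNA by qRT-PCR normalised to ACTB, GAPDH, POLR2A; bidirectional fit versus DMSO.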

Measured: AC50

Chain of Signal transducer and activator of transcription 3 (Homo sapiens) (P40763 whole entry, looked up): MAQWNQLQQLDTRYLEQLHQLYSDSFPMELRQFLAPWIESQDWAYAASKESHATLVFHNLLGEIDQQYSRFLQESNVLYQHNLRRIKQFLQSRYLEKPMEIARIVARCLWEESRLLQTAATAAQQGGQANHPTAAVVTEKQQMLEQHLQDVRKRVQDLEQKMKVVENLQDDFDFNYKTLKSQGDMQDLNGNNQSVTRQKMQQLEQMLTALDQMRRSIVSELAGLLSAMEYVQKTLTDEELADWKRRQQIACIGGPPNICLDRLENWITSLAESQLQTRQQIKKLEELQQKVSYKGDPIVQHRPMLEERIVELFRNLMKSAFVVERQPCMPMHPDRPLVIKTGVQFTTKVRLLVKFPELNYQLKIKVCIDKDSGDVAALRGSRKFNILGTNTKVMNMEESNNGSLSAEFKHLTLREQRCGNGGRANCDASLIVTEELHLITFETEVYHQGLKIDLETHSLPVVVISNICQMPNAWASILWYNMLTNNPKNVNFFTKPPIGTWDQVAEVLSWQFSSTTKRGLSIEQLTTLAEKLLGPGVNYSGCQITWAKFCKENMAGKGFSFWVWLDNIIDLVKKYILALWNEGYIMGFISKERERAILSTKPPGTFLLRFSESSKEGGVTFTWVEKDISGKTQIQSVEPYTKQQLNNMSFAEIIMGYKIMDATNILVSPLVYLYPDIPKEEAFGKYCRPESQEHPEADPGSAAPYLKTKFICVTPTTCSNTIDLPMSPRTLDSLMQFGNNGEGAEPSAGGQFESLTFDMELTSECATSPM
Chain of Nuclear factor erythroid 2-related factor 2 (Homo sapiens) (Q16236 whole entry, looked up): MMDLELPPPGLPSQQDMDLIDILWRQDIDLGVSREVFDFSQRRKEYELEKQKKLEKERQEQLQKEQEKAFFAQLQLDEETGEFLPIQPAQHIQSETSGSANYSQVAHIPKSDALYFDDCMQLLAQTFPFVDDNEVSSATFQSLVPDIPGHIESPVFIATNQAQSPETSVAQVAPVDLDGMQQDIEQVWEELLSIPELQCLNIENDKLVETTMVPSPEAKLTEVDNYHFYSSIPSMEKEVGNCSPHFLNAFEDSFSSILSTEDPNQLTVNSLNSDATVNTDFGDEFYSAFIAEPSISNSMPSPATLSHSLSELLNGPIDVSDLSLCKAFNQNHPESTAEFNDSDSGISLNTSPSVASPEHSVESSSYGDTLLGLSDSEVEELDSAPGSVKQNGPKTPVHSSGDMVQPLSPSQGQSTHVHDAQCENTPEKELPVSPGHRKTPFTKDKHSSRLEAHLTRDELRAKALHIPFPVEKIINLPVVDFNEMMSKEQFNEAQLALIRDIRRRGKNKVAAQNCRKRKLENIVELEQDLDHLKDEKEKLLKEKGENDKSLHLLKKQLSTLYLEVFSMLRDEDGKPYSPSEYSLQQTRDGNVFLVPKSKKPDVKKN

CCC(=O)O[C@H]1CC[C@H]2[C@@H]3CCC4=CC(=O)CC[C@]4(C)[C@H]3CC[C@]12C
inactive: [1] | [2] | [3] | [4] | [6] | [7] | [8] | TIMP1, TIMP1 (gene 7076) | [9] | [10] | [11] | [13] | [14] | [15] | [16] | [17] | [18]
active: [5] 12.6 µM | [12] 5.32 µM | [17] 70.4 µM | [18] 87.7 µM

C[C@]12CCC(=O)C=C1CC[C@@H]1[C@@H]2CC[C@]2(C)C(=O)CC[C@@H]12
active: [6] 15.2 µM | [7] 50 µM | [10] 1.39 µM | [12] 13.1 µM
inactive: all other assays above

CC1=C2C[C@H]3[C@@H](CC=C4C[C@@H](O)CC[C@@]43C)[C@@H]2CC[C@]12O[C@@H]1C[C@H](C)CN[C@H]1[C@H]2C
active: [14] 25 µM
not listed: [18] | [19]
inactive: all other assays above

C[C@]12CCC(=O)C=C1CC[C@@H]1[C@@H]2CC[C@@]2(C)[C@H]1CC[C@]2(C)O
active: [1] 45.8 µM | [8] 45.8 µM | [9] 45.8 µM | [10] 0.81 µM | [12] 10.9 µM | [13] 45.8 µM | [15] 74 µM | [18] 50.3 µM
inactive: [2] | [3] | [19] | [4] | [5] | [6] | [7] | TIMP1, TIMP1 (gene 7076) | [11] | [14] | [16] | [17] | [18]

Cc1cccc(C)c1N
not listed: [17]
inactive: all other assays above

CCC(C)c1cc([N+](=O)[O-])cc([N+](=O)[O-])c1O (stereo not drawn)
active: [2] 3.47 µM | [19] 0.656 µM | [4] 0.631 µM | [5] 2.32 µM | [6] 3.13 µM | [7] 4.14 µM | TIMP1, TIMP1 (gene 7076) 2.51 µM | [9] 4.74 µM | [10] 1.98 µM | [11] 1.55 µM | [12] 1.83 µM | [13] 4.17 µM | [15] 3.73 µM | [18] 4.16 µM
inactive: [1] | [3] | [8] | [14] | [16]
